Measurements reported in the supplement of paper PMC10849652.
Targets with a hit are over-represented here; the source holds about 7,900 in all. About 0.6% of all pairs of compound and target were hits. Unmarked numbers belong to inactive results.

These targets were tested with Cc1ccc(-n2nc(C(C)(C)C)cc2NC(=O)Nc2ccc(OCCN3CCOCC3)c3ccccc23)cc1 [doramapimod] (assay: log2 fold change, soluble protein after heating vs DMSO (PISA); higher = thermal stabilisation; K562 cells, 10 uM, 30 min; active = over 0.2 and 3.5 SD of the protein, either way, in both replicates (recomputed)).
Method in brief: (§1)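 For each measurement, 10 μM compound was applied for 30 min to K562 cells at 2×10^6 cells/mL. Aliquots were heated for 3 min across 48°C-58°C, pooled, and extracted in PBS with 0.5% NP-40 at 4°C; the supernatant after 21,000xg for 90 min was soluble protein. This was quantified by TMTpro 16plex LC-MS/MS with channel sums equalised, and thermal stability was reported relative to control samples from duplicates, on a log2 fold-change scale.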

Sequence of UniProt Q9P287 (Q9P287 whole entry, looked up): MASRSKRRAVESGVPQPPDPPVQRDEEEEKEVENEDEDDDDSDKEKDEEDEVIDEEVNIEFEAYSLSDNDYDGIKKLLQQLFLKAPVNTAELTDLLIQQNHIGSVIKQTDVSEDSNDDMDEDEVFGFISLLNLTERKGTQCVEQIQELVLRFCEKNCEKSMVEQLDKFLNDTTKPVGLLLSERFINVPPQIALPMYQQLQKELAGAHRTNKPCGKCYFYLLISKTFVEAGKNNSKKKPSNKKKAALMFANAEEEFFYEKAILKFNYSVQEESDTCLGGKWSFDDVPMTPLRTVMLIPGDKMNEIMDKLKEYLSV
Sequence of UniProt Q93084 (Q93084 whole entry, looked up): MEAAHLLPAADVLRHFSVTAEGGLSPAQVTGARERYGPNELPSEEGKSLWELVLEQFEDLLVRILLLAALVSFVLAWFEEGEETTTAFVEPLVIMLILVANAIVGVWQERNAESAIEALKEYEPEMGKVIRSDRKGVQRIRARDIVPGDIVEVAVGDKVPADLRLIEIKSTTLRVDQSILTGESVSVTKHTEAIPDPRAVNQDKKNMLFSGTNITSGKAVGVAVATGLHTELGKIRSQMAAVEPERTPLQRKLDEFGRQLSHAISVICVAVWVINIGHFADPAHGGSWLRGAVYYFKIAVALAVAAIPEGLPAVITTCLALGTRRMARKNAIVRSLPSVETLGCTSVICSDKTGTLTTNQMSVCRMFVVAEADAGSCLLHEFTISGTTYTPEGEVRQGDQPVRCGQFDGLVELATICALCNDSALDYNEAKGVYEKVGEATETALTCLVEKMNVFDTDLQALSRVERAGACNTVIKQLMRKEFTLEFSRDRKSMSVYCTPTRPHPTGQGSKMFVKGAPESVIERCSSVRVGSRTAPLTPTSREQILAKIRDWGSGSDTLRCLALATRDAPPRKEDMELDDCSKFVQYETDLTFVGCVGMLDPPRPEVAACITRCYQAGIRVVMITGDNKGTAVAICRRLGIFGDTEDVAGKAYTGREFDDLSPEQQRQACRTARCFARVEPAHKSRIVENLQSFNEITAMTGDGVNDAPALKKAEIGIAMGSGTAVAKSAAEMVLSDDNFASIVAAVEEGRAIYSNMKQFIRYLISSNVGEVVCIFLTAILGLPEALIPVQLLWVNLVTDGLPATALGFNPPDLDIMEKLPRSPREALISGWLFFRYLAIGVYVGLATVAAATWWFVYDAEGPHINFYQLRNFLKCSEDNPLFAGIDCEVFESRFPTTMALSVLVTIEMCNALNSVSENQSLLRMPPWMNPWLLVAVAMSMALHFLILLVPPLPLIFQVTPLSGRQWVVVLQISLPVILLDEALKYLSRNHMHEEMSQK
Sequence of UniProt Q9NWB6 (Q9NWB6 whole entry, looked up): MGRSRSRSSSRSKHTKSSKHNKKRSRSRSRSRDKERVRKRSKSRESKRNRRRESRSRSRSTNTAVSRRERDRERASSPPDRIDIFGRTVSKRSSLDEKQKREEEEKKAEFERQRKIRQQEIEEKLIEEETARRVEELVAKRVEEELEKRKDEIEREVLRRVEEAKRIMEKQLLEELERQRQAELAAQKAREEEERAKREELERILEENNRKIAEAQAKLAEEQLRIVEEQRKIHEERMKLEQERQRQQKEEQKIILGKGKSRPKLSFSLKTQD
Sequence of UniProt P15291 (P15291 whole entry, looked up): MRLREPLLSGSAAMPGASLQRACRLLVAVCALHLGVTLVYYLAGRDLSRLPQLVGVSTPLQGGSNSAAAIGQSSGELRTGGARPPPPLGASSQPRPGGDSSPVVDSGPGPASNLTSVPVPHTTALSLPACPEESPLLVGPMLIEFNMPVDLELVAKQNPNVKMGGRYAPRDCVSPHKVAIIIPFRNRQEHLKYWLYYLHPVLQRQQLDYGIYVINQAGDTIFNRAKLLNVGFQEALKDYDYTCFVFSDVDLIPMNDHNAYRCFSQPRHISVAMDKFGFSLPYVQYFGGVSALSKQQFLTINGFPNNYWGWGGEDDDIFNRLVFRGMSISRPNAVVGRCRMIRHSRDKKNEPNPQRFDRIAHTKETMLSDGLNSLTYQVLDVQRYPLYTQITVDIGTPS
Sequence of UniProt Q9UII2 (Q9UII2 whole entry, looked up): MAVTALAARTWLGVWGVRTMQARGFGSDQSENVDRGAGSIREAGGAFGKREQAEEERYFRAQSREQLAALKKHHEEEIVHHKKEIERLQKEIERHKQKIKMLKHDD
Sequence of UniProt Q00973 (Q00973 whole entry, looked up): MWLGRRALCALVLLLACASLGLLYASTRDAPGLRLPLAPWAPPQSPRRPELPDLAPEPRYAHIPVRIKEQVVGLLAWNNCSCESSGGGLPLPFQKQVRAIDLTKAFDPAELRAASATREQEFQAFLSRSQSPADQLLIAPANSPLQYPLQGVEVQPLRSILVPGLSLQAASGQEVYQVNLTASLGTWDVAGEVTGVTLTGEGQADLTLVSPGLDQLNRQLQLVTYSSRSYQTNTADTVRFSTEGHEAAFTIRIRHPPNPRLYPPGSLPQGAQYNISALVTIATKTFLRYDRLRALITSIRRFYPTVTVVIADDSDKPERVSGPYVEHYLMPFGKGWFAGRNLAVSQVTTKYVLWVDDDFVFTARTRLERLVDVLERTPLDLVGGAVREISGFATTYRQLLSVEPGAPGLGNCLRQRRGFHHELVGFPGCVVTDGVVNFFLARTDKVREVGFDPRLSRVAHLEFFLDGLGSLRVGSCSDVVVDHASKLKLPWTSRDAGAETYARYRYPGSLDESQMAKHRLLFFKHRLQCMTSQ
Sequence of UniProt Q9NUQ2 (Q9NUQ2 whole entry, looked up): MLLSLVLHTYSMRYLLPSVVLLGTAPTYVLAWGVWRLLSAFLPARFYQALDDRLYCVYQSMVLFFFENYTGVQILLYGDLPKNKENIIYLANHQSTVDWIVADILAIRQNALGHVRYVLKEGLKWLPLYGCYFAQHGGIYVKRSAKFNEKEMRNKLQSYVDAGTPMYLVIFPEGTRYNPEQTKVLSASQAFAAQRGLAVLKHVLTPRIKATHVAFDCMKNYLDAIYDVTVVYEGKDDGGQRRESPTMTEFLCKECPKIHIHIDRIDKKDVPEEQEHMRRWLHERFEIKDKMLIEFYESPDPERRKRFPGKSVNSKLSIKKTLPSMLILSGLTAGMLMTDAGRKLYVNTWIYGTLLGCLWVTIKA
Sequence of UniProt P53367 (P53367 whole entry, looked up): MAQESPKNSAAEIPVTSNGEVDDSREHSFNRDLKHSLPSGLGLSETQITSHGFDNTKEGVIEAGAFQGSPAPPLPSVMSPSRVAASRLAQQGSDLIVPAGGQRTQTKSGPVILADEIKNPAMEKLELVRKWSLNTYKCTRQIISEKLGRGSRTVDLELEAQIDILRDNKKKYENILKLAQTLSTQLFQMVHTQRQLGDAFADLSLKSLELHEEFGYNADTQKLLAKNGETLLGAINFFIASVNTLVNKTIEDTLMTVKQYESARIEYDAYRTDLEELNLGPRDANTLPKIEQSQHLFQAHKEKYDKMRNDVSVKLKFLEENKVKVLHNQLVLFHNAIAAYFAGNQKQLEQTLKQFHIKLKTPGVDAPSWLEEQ
Sequence of UniProt P11766 (P11766 whole entry, looked up): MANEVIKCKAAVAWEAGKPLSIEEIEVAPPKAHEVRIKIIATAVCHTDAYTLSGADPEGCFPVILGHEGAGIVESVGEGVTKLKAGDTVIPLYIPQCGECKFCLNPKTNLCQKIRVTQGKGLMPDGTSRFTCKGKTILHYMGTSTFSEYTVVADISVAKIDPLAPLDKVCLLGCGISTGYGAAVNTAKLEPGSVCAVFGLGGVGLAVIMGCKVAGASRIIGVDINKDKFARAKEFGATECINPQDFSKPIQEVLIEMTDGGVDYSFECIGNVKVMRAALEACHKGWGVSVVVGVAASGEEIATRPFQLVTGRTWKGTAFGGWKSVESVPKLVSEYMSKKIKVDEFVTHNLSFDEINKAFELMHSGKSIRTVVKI
Sequence of UniProt P55957 (P55957 whole entry, looked up): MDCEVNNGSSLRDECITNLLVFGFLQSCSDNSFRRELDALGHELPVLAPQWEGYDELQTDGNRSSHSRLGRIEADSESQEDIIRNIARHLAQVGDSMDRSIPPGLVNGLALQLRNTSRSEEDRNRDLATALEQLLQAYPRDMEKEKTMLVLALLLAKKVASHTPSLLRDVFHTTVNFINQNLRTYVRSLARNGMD
Sequence of UniProt Q8N6D5 (Q8N6D5 whole entry, looked up): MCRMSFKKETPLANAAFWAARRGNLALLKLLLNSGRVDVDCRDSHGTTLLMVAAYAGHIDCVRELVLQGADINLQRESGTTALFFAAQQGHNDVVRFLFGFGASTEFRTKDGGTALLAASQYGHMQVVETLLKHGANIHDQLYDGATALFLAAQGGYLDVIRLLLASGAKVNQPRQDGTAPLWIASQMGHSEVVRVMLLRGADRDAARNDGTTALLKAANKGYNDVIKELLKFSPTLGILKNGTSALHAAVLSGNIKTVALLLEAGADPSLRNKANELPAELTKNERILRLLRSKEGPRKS
Sequence of UniProt O00170 (O00170 whole entry, looked up): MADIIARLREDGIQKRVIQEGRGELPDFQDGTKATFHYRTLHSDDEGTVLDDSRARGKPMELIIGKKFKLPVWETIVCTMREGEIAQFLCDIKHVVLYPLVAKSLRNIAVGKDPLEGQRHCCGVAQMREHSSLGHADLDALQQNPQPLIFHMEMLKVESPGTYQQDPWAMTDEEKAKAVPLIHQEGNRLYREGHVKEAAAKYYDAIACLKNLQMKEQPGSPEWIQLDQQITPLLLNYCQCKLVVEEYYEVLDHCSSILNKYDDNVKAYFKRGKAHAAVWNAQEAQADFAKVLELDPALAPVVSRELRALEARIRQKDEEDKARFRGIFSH
Sequence of UniProt Q66PJ3 (Q66PJ3 whole entry, looked up): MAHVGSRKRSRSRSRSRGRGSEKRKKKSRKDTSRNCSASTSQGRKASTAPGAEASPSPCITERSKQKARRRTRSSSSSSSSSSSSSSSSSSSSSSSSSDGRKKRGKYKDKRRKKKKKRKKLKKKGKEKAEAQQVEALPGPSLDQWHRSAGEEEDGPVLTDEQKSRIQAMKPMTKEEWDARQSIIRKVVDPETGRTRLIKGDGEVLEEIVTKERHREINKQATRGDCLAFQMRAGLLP

Target | log2 fold change
AAMP (UniProt Q13685) | -0.037
AKAP8 (UniProt O43823) | 0.033
ABITRAM (UniProt Q9NX38) | 0.006
ARL6IP4 (UniProt Q66PJ3) | 0.013
ATP6V1H (UniProt Q9UI12) | 0.038
B4GALT1 (UniProt P15291) | 0.071
ASNS (UniProt P08243) | -0.026
BCCIP (UniProt Q9P287) | 0.01
BUB1B isoform 3 (UniProt O60566) | 0.047
ATP9B (UniProt O43861) | 0.015
ATP2A3 isoform 2 (UniProt Q93084) | -0.023
ACAD9 (UniProt Q9H845) | -0.002
BRD8 (UniProt Q9H0E9) | 0.023
AGPAT5 (UniProt Q9NUQ2) | 0.001
AIP (UniProt O00170) | -0.024
ACADVL isoform 3 (UniProt P49748) | -0.065
BID isoform 2 (UniProt P55957) | -0.013
BCL9L (UniProt Q86UU0) | 0.006

Target | log2 fold change
ARFGAP2 (UniProt Q8N6H7) | -0.009
AHSA1 (UniProt O95433) | -0.029
ANKRD29 (UniProt Q8N6D5) | 0.097
BRAP (UniProt Q7Z569) | 0.081
BCCIP isoform 2 (UniProt Q9P287) | -0.008
ACP2 (UniProt P11117) | 0.016
B4GALNT1 (UniProt Q00973) | 0.065
ACIN1 (UniProt Q9UKV3) | 0.029
BCLAF1 (UniProt Q9NYF8) | 0.035
ABCA3 (UniProt Q99758) | 0.031
ATP5IF1 (UniProt Q9UII2) | -0.015
AGO1 (UniProt Q9UL18) | -0.066
ADH5 (UniProt P11766) | -0.033
ARGLU1 (UniProt Q9NWB6) | 0.047
ABCB6 (UniProt Q9NP58) | 0.049
ARFIP1 (UniProt P53367) | 0
ATG4B isoform 2 (UniProt Q9Y4P1) | 0.003

What follows are targets tested with Cc1ccc(C(=O)N(CCCN)[C@@H](c2nc3cc(Cl)ccc3c(=O)n2Cc2ccccc2)C(C)C)cc1 [ispinesib] in the same assay as above.
Method in brief: as §1

Target | log2 fold change
AAMP (UniProt Q13685) | 0.038
AKAP8 (UniProt O43823) | -0.103
ABITRAM (UniProt Q9NX38) | 0.108
ARL6IP4 (UniProt Q66PJ3) | -0.051
ATP6V1H (UniProt Q9UI12) | -0.089
B4GALT1 (UniProt P15291) | -0.066
ASNS (UniProt P08243) | 0.031
BCCIP (UniProt Q9P287) | 0.001
BUB1B isoform 3 (UniProt O60566) | -0.072
ATP9B (UniProt O43861) | -0.208
ATP2A3 isoform 2 (UniProt Q93084) | -0.091
ACAD9 (UniProt Q9H845) | 0.059
BRD8 (UniProt Q9H0E9) | -0.022
AGPAT5 (UniProt Q9NUQ2) | -0.145
AIP (UniProt O00170) | 0.011
ACADVL isoform 3 (UniProt P49748) | -0.01
BID isoform 2 (UniProt P55957) | 0.022
BCL9L (UniProt Q86UU0) | 0.025

Target | log2 fold change
ARFGAP2 (UniProt Q8N6H7) | 0.039
AHSA1 (UniProt O95433) | -0.003
ANKRD29 (UniProt Q8N6D5) | -0.055
BRAP (UniProt Q7Z569) | -0.089
BCCIP isoform 2 (UniProt Q9P287) | 0.059
ACP2 (UniProt P11117) | -0.036
B4GALNT1 (UniProt Q00973) | -0.077
ACIN1 (UniProt Q9UKV3) | 0.007
BCLAF1 (UniProt Q9NYF8) | 0.164
ABCA3 (UniProt Q99758) | -0.502 (active)
ATP5IF1 (UniProt Q9UII2) | -0.019
AGO1 (UniProt Q9UL18) | 0.125
ADH5 (UniProt P11766) | -0.003
ARGLU1 (UniProt Q9NWB6) | 0.242
ABCB6 (UniProt Q9NP58) | -0.207
ARFIP1 (UniProt P53367) | -0.232
ATG4B isoform 2 (UniProt Q9Y4P1) | -0.277
